Data on 63 molecules can be found in PubChem BioAssay AID686978 (National Center for Advancing Translational Sciences (NCATS), 2013).

Structures are written as SMILES. In all, about 420,000 compounds went through this assay and about 64,000 (15%) were called active. About 27% were inconclusive and are not listed. The call rests on the fitted dose curve; in most records, active means well fitted inhibition curve with a large enough effect; inconclusive means small, poorly fitted or top-dose-only effect; inactive means flat fitted curve, though single readings scatter. These entries were drawn from the full list. A call without a number means that no potency is given here.
Potency means the concentration at half of the fitted maximal effect.

This assay in a line: qHTS for Inhibitors of human tyrosyl-DNA phosphodiesterase 1 (TDP1): qHTS in cells in absence of CPT. Further: nearly all actives have a fitted effect of over 55% in size. The conditions noted are these: DT40 Tdp1-/- hTDP1 cells, no CPT, ATP luminescence, 48 h; activity change, negative = growth inhibition: at 46.2 µM (top of the series). The method in brief: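 A cellular qHTS used chicken DT40 cells lacking endogenous Tdp1 but carrying stably transfected human TDP1. Compounds were applied without camptothecin, and cell growth kinetics were judged by ATP-dependent luminescence after ≥48 hr.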
On the technique in general: In qHTS, concentration-response curves come from the screen itself.
Take `CO[C@H]1[C@@H]2C=CO[C@@H](O[C@H]3O[C@@H](CO)[C@H](O)[C@@H](O)[C@@H]3O)[C@@H]2[C@@]2(CO)O[C@@H]12`: the Potency result is “inactive”. In the case of `CCOc1cc(NC(=S)NCc2ccco2)c(OCC)cc1NC(=O)c1ccco1` it was “inactive”. In the case of `CSc1ncc(Cl)c(C(=O)Nc2ccc(S(=O)(=O)N3CCCC(C)C3)cc2)n1` (stereo not drawn) it was 14.6 µM (active); in that of `NC(=S)N/N=C/c1ccc([N+](=O)[O-])cc1`, “inactive”; in that of `O=c1c2ccccc2c(-c2ccccc2)nn1Cc1ccccc1`, “inactive”. To `CC(C)CNC(=O)/C=C/C(=O)O` belongs “inactive”. Consider `O=C(CCSCc1ccccc1F)N1CCN(c2ccc(Cl)cc2)CC1`, for which the Potency is 18.4 µM (active).

Consider `O=c1[nH][nH]c(C(F)(F)F)c1C=NCc1ccccc1Cl`, for which the Potency result was “inactive”.

For `CCCS(=O)(=O)Nc1ccc(-c2cn3c(n2)SCC3)cc1`, the Potency result is “inactive”. In the case of `CCC1(C)Cc2c(sc3nc(SC)[nH]c(=O)c23)CO1` (stereo not drawn) it was “inactive”. As for `COC(=O)c1cccc(-n2[nH]nnc2=S)c1`, the Potency entry was “inactive”. In the case of `Cc1ccc(CN2CCN(c3ncccn3)CC2)c(C)c1` it was “inactive”. For `NC(=O)c1sc2nc3c(c(-c4ccccc4)c2c1N)CCC3`, the Potency is 13 µM (active). Take `Cc1ccccc1/C=C\c1nc(O)c([N+](=O)[O-])c(=O)[nH]1`: the Potency result is “inactive”. In the case of `COCCn1c(N)c(NCc2ccccc2)c(=O)[nH]c1=O`, the Potency entry was “inactive”.

With `Cc1ccc(NC(=O)COC(=O)CNC(=O)c2ccc(Cl)cc2Cl)cc1S(=O)(=O)N1CCOCC1`, the Potency result is “inactive”. To `O=C(c1cccc(S(=O)(=O)N2CCOCC2)c1)N1CCOCC1` belongs “inactive”; to `COc1cc(NC(=O)c2noc3c2CSc2ccccc2-3)cc(OC)c1OC`, 8.2 µM (active); to `O=[N+]([O-])c1cc(S(=O)(=O)Nc2cccc(Cl)c2)ccc1N=Nc1c(O)[nH]c2ccccc12`, 25.9 µM (active).

For `COCCCNC(=O)CN1C(=O)CSc2ccc(S(=O)(=O)N3CCOCC3)cc21`, the Potency entry was “inactive”. With `COc1cccc(-c2cc(C(=O)N/N=C/c3ccc(OC)c(COC(C)=O)c3)c3ccccc3n2)c1`, the Potency is 2.06 µM (active). To `COc1cc(C(=O)N[C@@H](C)C(=O)NCc2ccco2)cc(OC)c1OC` belongs “inactive”. Regarding `O=C1C2(c3ccccc3)CN(CCCO)CC1(c1ccccc1)CN(CCCO)C2`, the Potency result is “inactive”. In the case of `CCOc1ccc(C2C(C(=O)Nc3ccc(Cl)cc3)=C(C)Nc3nc(C(F)(F)F)nn32)cc1` (stereo not drawn) it was 14.6 µM (active); in that of `O=C(NCCC1=CCCCC1)c1ccc(-n2cncn2)cc1`, “inactive”; in that of `Cc1nc([N+](=O)[O-])c(NCCCO)n1Cc1ccccc1`, “inactive”.

As for `O=C1CCC(=O)N1CCOP1(=O)COc2ccccc2OC1`, the Potency entry is “inactive”. As for `O=C(/C=C/c1ccco1)NC(=S)N1CCCCC1`, the Potency entry was “inactive”. In the case of `O=C1COc2ccc(C(=O)COC(=O)c3cccnc3Cl)cc2N1` it was “inactive”.

Regarding `Cc1ccccc1CN1C[C@@H]2C[C@@H](c3ccc4nsnc4c3)N3CCC[C@@]23C1=O`, the Potency is 20.6 µM (active). To `COc1cccc(CNC(=O)c2nnn(CC(=O)Nc3cc(C)ccc3C)c2N)c1` belongs “inactive”; to `CC(=O)N1c2ccc(S(=O)(=O)N3CCCC(C(=O)Nc4cccc(Cl)c4)C3)cc2CC1C` (stereo not drawn), 20.6 µM (active); to `Nc1nonc1-c1nc2ccccc2n1Cc1ccc(F)cc1`, 20.6 µM (active). To `Cc1cccc(C(=O)OCC(=O)NCC(C)C)c1O` belongs “inactive”; to `O=C1CSC2=NCN(c3ccccc3)CN12`, “inactive”. To `Cc1nc(N2CCOCC2)sc1C(=O)NN` belongs “inactive”; to `COc1ccccc1NC(=O)COC(=O)c1ccccc1SCC(=O)N1CCCC1`, “inactive”; to `Cc1ccccc1Cn1nc(C)c(NC(=O)C(F)(F)F)c1C`, “inactive”.

Turning to `Cc1ccc(C)n1-c1nnc(N2CCC(C(=O)NCc3ccc(F)cc3)CC2)s1`, the Potency is 23.1 µM (active). In the case of `Oc1cc2c(cc1O)CN(C(=S)NCCc1ccc(Cl)cc1)CCC2` it was 8.91 µM (active); in that of `CCOC(=O)c1c(C)[nH]c(=S)c(C#N)c1-c1ccccc1`, “inactive”; in that of `Cc1ccc(Cl)cc1N1CCN(C(=O)c2cnc3c(-c4ccc(F)cc4)c(C)nn3c2C)CC1`, “inactive”.

For the molecule `O=C(CCc1ccccc1)NCCc1cccs1`, the Potency entry is “inactive”. In the case of `CCCC(O)(c1ccc(OC)cc1)C(CN(C)C)c1ccccc1` (stereo not drawn) it was “inactive”; in that of `NC(=O)C1CCN(C(=O)c2cccc(NC(=O)c3nsc4ccccc34)c2)CC1`, 16.4 µM (active). To `COc1ccc(NC(=O)c2sccc2SCC#N)cc1` belongs “inactive”. As to `COc1ccc(OCC(=O)N2CCN(C(=O)COc3ccccc3)CC2)cc1`, the Potency result is “inactive”. `CCC(C)(C)NC(=O)CN(Cc1cccs1)C(=O)CNS(=O)(=O)c1ccc(F)cc1`: the Potency result is “inactive”. In the case of `Fc1ccccc1CNC(=S)Nc1ccc(Cl)cc1` it was 20.6 µM (active).

For the molecule `O=Cc1ccc(Oc2cccc(C(F)(F)F)c2)nc1`, the Potency entry was “inactive”. As for `COCCN(C(=O)CC1CCCCC1)c1c(N)n(CC(C)C)c(=O)[nH]c1=O`, the Potency result is “inactive”. To `CCOC(=O)c1cnc2nc(SCc3ccccc3Cl)[nH]n2c1=O` belongs “inactive”; to `Cc1cc(OCc2ccc(C(=O)Nc3ccc(C(=O)O)cc3)o2)ccc1Cl`, “inactive”; to `CCOc1ccc(Br)cc1S(=O)(=O)N1CCC(C(=O)O)CC1`, “inactive”. In the case of `CCOc1ccc(-c2nc(C)sc2CC(=O)O)cc1` it was “inactive”. To `Cc1cccc(NC(=O)c2cc(S(=O)(=O)N3CCC4(CC3)OCCO4)ccc2F)c1` belongs “inactive”; to `CCCc1nnc(NC(=O)c2cc(OC)cc(OC)c2)s1`, “inactive”; to `COc1ccc(C2CC(c3ccccc3)Nc3ncnn32)cc1` (stereo not drawn), “inactive”. On to `Cc1ccc(S(=O)(=O)n2nc(OC(=O)C(C)(C)C)cc2N)cc1`, for which the Potency entry is “inactive”. To `CSCC[C@H](NC(=O)CCCn1nnc2ccccc2c1=O)C(=O)O` belongs “inactive”; to `Cc1ccc(CN(C)Cc2cc(=O)oc3cc(C)c(Cl)cc23)cc1`, “inactive”; to `CCCn1c(=O)c2ccccc2n2c(SCC(=O)/C(C#N)=C(\C)N)nnc12`, “inactive”. In the case of `COc1cc(OC)c(C2C=C(C(=O)O)Nc3ncnn32)cc1OC` (stereo not drawn) it was “inactive”.
